± gives the uncertainty stated by the source.

The test relates to FLX1. As to the kind of experiment: cell viability z-score within plate (CellTiter-Glo), mean of 3 biological replicates; higher = higher viability relative to plate (less growth inhibition). Particulars: 2 µM; time (hr): 120. As for the experimental part: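 FLX1 fibrolamellar carcinoma cells (DNAJB1-PRKACA fusion), 600 cells/well in 384-well plates, treated with a Selleck kinase inhibitor library (L1200) at 2 uM for 5 days (120 hr); viability by CellTiter-Glo. A z-score was computed within each plate and averaged over three biological replicates.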
For orientation: In ATP-based viability assays light output follows the ATP content of the culture.
Regarding `C=CC(=O)Nc1cc(Nc2nccc(-c3cn(C)c4ccccc34)n2)c(OC)cc1N(C)CCN(C)C` [Osimertinib (AZD9291)], the “cell viability z-score within plate” value was -0.225 ± 0.34. For `C=CC(=O)Nc1cccc(Nc2nc(Nc3ccc(Oc4ccnc(C(=O)NC)c4)cc3)ncc2F)c1` the value was 0.519 ± 0.21; for `COc1cc(F)c(F)c(Nc2ccc(I)cc2F)c1NS(=O)(=O)C1(C[C@H](O)CO)CC1` [Refametinib (RDEA119, Bay 86-9766)], -1.34 ± 1.7.

With `CCN(CC)CCNC(=O)c1c(C)[nH]c(/C=C2\C(=O)Nc3ccc(F)cc32)c1C` [Sunitinib Malate], the “cell viability z-score within plate” value is -0.049 ± 0.26. For `O=c1ncn2nc(Sc3ccc(F)cc3F)ccc2c1-c1c(Cl)cccc1Cl` the value was -3.62 ± 2.1. For the molecule `CCN1/C(=C/C(C)=O)Sc2ccc(OC)cc21`, the “cell viability z-score within plate” value was -1.85 ± 0.92. The same measure for `Cn1ncc(Cl)c1-c1cc(C(=O)N[C@H](CN)Cc2ccc(F)c(F)c2)oc1Cl`: -0.657 ± 0.15; for `Cc1nc(Nc2n[nH]c3c2CN(C(=O)N[C@H](CN(C)C)c2ccccc2)C3(C)C)c2sccc2n1`: 1.12 ± 0.47; for `COc1cc(Nc2c(C#N)cnc3cc(OCCCN4CCN(C)CC4)c(OC)cc23)c(Cl)cc1Cl` [Bosutinib (SKI-606)]: 0.309 ± 0.56. The same measure for `CCc1nc(-c2cccc(C)c2)c(-c2ccnc(NC(=O)c3ccccc3)c2)s1`: 0.996 ± 0.36; for `O=C(Cc1ccc(-c2ccc(OCCN3CCOCC3)cc2)cn1)NCc1ccccc1`: 0.711 ± 0.45. `CN1CCN(c2ccc(Nc3cc(-c4cccc(-n5ccc6cc(C7CC7)cc(F)c6c5=O)c4CO)cn(C)c3=O)nc2)CC1`: the “cell viability z-score within plate” value is -0.244 ± 0.38.

For the molecule `O=C1NC(=O)C(=Cc2ccc(-c3ccc(F)cc3)o2)S1` (stereo in doubt), the “cell viability z-score within plate” value amounted to 0.244 ± 0.32. The same measure for `C[C@@]1(C(=O)Nc2ccc(F)nc2)CCCN1c1nc(Nc2cc(C3CC3)n[nH]2)c2cccn2n1`: -1.16 ± 0.41. For `CNc1nc(Nc2cnn([C@H]3CCN(C4COC4)C[C@@H]3F)c2Cl)ncc1C(F)(F)F` the value was -0.856 ± 0.51; for `O=C(O)c1ccc(-c2c[nH]c3ncc(-c4ccccc4)cc23)cc1C1CCCC1`, -1.12 ± 1.1; for `CNc1nc(Nc2cn(C(C)(C)C#N)nc2C)ncc1C(F)(F)F`, 0.707 ± 0.76. On to `CNCc1ccc(-c2cc(-c3nc(-c4ccc(S(=O)(=O)C(C)C)cc4)cnc3N)on2)cc1`, for which the “cell viability z-score within plate” value was determined as 0.59 ± 0.39.

Turning to `CCc1cccc(CC)c1NC(=O)N1Cc2[nH]nc(NC(=O)c3ccc(N4CCN(C)CC4)cc3)c2C1`, the “cell viability z-score within plate” value was -0.62 ± 0.28.

`CC(C)CC(=O)Nc1n[nH]c2c1CN(C(=O)C1CCN(C)CC1)C2(C)C`: the “cell viability z-score within plate” value stood at 0.0889 ± 0.24. As to `Oc1cc(O)cc(/C=C/c2ccc(O)c(O)c2)c1` [Piceatannol], the “cell viability z-score within plate” value was -0.333 ± 0.2. The same measure for `NC(=O)c1ncn([C@@H]2O[C@H](CO)[C@@H](O)[C@H]2O)c1N` [AICAR (Acadesine)]: 0.371 ± 0.82. Regarding `Clc1ccc(Nc2nnc(Cc3ccncc3)c3ccccc23)cc1` [Vatalanib (PTK787) 2HCl], the “cell viability z-score within plate” value is -0.254 ± 0.59. Take `CCn1c(-c2nonc2N)nc2c(C#CC(C)(C)O)ncc(OC[C@H]3CCCNC3)c21`: the “cell viability z-score within plate” value was -1.24 ± 0.86.

For `CCc1ccc(/C=C2/SC(=S)NC2=O)cc1`, the “cell viability z-score within plate” value is 0.872 ± 0.44. For `Cc1cc(Nc2nc(N[C@@H](C)c3ncc(F)cn3)ncc2Cl)[nH]n1`, the “cell viability z-score within plate” value was -0.166 ± 0.46. For `CC(C)(C)c1cc(/C=C(\C#N)C(N)=S)cc(C(C)(C)C)c1O` [Tyrphostin AG 879] the value was 0.585 ± 0.3. For `CCS(=O)(=O)Nc1ccc2c(c1)/C(=C(/Nc1ccc(CN3CCCCC3)cc1)c1ccccc1)C(=O)N2` [Hesperadin] the value was -2.01 ± 0.23; for `CN1CCN(c2cccc(Nc3nc4c(-c5ccc(S(C)(=O)=O)cc5)cccn4n3)c2)CC1`, 1.01 ± 0.27. For `CNC(=O)c1nn(C)c2c1C(C)(C)Cc1cnc(Nc3ccc(N4CCN(C)CC4)cc3)nc1-2` the value was 0.949 ± 0.33. `O=c1ccc2ccc(O)c(O)c2o1` [Daphnetin]: the “cell viability z-score within plate” value came out at 1.53 ± 0.8. With `Cc1c(F)cc(C(=O)NC2CC2)cc1-c1ccc(C(=O)NCC(C)(C)C)cn1`, the “cell viability z-score within plate” value is -0.342 ± 0.51. The same measure for `COc1cc(Nc2ncc(F)c(Nc3ccc4c(n3)NC(=O)C(C)(C)O4)n2)cc(OC)c1OC` [R406 (free base)]: 0.533 ± 0.55; for `CCCS(=O)(=O)Nc1ccc(F)c(C(=O)c2c[nH]c3ncc(Cl)cc23)c1F`: 0.17 ± 0.093.

In the case of `C#Cc1cccc(Nc2ncnc3cc4c(cc23)OCCOCCOCCO4)c1` [Icotinib], the “cell viability z-score within plate” value was 0.676 ± 0.52. For `C[C@@H](Oc1cc(-c2cnn(C3CCNCC3)c2)cnc1N)c1c(Cl)ccc(F)c1Cl` the value was 0.281 ± 0.54; for `Oc1cccc(-c2nc(N3CCOCC3)c3oc4ncccc4c3n2)c1`, -0.163 ± 0.28.

In the case of `Cc1cc(F)c(Nc2ncnc3cc(OCc4ccccc4)ccc23)cc1O`, the “cell viability z-score within plate” value is -0.328 ± 0.22. The same measure for `COCCOc1ccc2c(c1)ncn2-c1ccc2cccc(N3CCC(N)CC3)c2n1`: 0.546 ± 0.4. For `Cn1cc(-c2ccc3ncc(Cc4ccc5ncccc5c4)n3n2)cn1` the value was 0.137 ± 0.93.

(Values after the supplement of paper PMC9925115.)
